Screening data from PubChem BioAssay.
GLP1R inv ag: qHTS of GLP-1 Receptor Inverse Agonists (Inhibition Mode); HEK293 GLP-1R CRE-luciferase, luminescence, 24 h; GLP-1R form is constitutively active; Potency, µM (top dose mostly 38.3 µM), actives largely listed as inhibitors; Glucagon-like peptide 1 receptor (Homo sapiens), P43220; AID 624417, 2012; actives 1.6% (n = 410,000); also: nearly all actives have a fitted effect of over 55% in size
Target sequence (P43220 whole entry, looked up): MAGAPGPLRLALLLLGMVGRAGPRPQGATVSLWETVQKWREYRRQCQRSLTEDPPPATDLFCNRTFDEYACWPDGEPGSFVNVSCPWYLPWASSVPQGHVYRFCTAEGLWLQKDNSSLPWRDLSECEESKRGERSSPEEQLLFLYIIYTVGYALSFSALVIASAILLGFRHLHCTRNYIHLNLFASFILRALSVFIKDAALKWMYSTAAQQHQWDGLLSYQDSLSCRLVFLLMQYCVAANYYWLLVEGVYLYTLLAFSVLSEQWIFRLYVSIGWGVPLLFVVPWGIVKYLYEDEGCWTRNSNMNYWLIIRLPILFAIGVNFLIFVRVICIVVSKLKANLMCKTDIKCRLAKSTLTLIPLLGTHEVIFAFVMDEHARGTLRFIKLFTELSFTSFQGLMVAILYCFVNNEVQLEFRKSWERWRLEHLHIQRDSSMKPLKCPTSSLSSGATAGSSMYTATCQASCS
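Inverse agonism was detected as reduced cAMP-driven luciferase luminescence after 24 h compound treatment. The cells were HEK293 clones expressing constitutively active human GLP-1R with the reporter. Reporter-only and GPR119 cell lines served as counterscreen controls.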
GLP-1R agonist: qHTS of GLP-1 Receptor Agonists; HEK293 GLP-1R CRE-luciferase, luminescence, 4-6 h; cells express a hypersensitive GLP-1R form; Glucagon-like peptide 1 receptor (Homo sapiens), P43220; actives 0.007% (n = 380,000); Potency, µM (top dose mostly 45.6 µM), most hits filed as activators
ClpP mod: qHTS Assay for Activators of ClpP | purified B. subtilis ClpP, FRET peptide cleavage, 20 min | Potency, µM (series often up to 57.5 µM) | AID 651965, 2013 | actives 1.9% (n = 340,000); active = well fitted falling curve with a large enough effect; inconclusive = small, poorly fitted or top-dose-only effect; inactive = no such curve, though single readings can be large or run the other way; also: the source files actives as falling curves though it sought activators and does not explain the sign; nearly all actives have a fitted effect of over 65% in size
Target sequence (P80244 whole entry, looked up): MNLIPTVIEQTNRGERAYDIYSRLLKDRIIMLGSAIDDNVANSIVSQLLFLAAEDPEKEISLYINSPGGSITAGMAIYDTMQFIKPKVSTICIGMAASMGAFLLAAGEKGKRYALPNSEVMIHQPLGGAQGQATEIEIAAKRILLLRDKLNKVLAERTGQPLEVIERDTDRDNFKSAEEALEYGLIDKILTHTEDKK
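Purified B. subtilis ClpP, 10 microg/mL final in Tris/HCl pH8 with KCl, BSA, glycerol and Tween-20, cleaved an Abz/nitrotyrosine-quenched decapeptide. Fluorescence (ex 320, em 430) was read at 0 and 20 min at room temperature. Delta was normalized to 5.8 microM ADEP and DMSO/no-enzyme controls.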
GLP1R cytotox: qHTS of GLP-1 Receptor Inverse Agonists: Cytotox Screen; AID 624418, 2012; HEK293 cAMP-luciferase reporter cells, luminescence, 24 h; Potency, µM (doses to about 38.3 µM), actives largely listed as inhibitors; actives 0.13% (n = 410,000);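 also: loss of luciferase light is scored as toxicity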
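Seeding density was 200 cells/uL; after overnight-length (12 h) culture, 23 nL compounds went on for 24 h at 37 °C. Readout used a luciferase detection reagent, luminescence taken after 12 min at room temperature.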
Hits are given with their value; – = inactive; ? = inconclusive; · = no result shown; [ ] = another dose, or the depositor's remark. In the library only some 3.2% were active in any assay of this set; here they are far more common. Unless noted, calls follow the shape of the dose curve; as a rule, active = well fitted curve in the direction sought with a large enough effect; inconclusive = small, poorly fitted or top-dose-only effect, or another doubt; inactive = no such curve, though single readings can be large; an effect the other way counts as inactive or inconclusive.

SMILES	GLP1R inv ag	GLP-1R agonist	ClpP mod	GLP1R cytotox
CC1=CC(C)C2C(=O)N(c3ccccc3)NC(=O)C2C1 (stereo not drawn)	?	–	15.8µM	–
COc1cc2cc(C#N)c(SCC(=O)N3CCOCC3)nc2cc1OC	–	–	–	–
CC(C)(C)c1ccc(C(=O)Nc2ccc(C(=O)OCc3cc(=O)n4ccsc4n3)cc2)cc1	?	·	–	–
Cc1ccn2cc(-c3ccc(C)c(NS(=O)(=O)c4ccc(Cl)cc4)c3)nc2c1	?	·	–	–
COc1cc(/C=N/NS(=O)(=O)c2ccc(C)cc2)ccc1OCc1cccc(C(=O)O)c1	3.2µM	–	·	–
CCn1cc(/C=N/NS(=O)(=O)c2ccc(C)cc2)c(C)n1	–	–	–	–
CSc1ccc(CNC(=O)Cn2nc(N3CCN(c4ccccc4)CC3)ccc2=O)cc1	–	·	–	–
Cn1cccc1-c1nc2ccccc2n1Cc1ccccc1	?	–	28.2µM	–
C/C(=N\NC(=O)c1cc2ccccc2cc1O)c1cc2ccccc2o1	?	–	·	–
Cc1nn(-c2ccccc2)c2sc(C(=O)O)cc12	–	–	–	–
COC(=O)c1c(NC(=O)CCCOc2ccccc2C)sc2c1CCC2	–	·	?	–
Cc1ccc(Nc2nc(C)cc(C)n2)c(C(=O)O)c1	–	·	–	–
CCOCCCn1c(=N)c(C(=O)NCc2ccccc2)cc2c(=O)n3ccccc3nc21	–	–	–	–
COc1ccc(CCC(=O)N2c3ccccc3N=C(c3ccc(C(F)(F)F)cc3)C2C(=O)NC(C)(C)C)cc1 (stereo not drawn)	4.5µM	·	?	–
O=C(CSc1nc2ccccc2nc1Cc1ccc(Cl)cc1)N1CCN(c2ccccc2F)CC1	–	·	–	–
CCN(CC)S(=O)(=O)c1ccc(C)c(NC(=S)NNC(=O)C2CC2)c1	–	–	25µM	–
OCCSc1ccc2nnc(-c3ccccc3)n2n1	·	·	–	·
Cc1nc2c(C(=O)N3CCOCC3)cnn2c(C)c1Cc1ccc(Cl)cc1	–	–	28µM	–
Cc1ccc(-c2nonc2NC(=O)c2ccc(F)cc2)cc1C	–	·	–	–
CCOc1ccc(CN2CCNC(=O)C2CC(=O)NCCN2CCOC2=O)cc1 (stereo not drawn)	–	–	28.2µM	–
CCOC(CCNC(=O)c1cn(C)c(=O)c2c1c1ccccc1n2C)OCC	–	–	–	–
CC(C)CC(=O)Nc1nc(-c2ccc(S(=O)(=O)N3CCOCC3)cc2)cs1	–	–	31.6µM	–
N#CCC(=O)N1CC2(CC(c3cccc(NC(=O)COc4ccc(Cl)cc4)c3)=NO2)C[C@@H]1C(N)=O (stereo partly drawn)	–	–	–	–
Nc1ccc(/C=C/c2ccc3cccnc3c2)cc1	·	·	–	·
CCc1cccc(CC)c1N(COC)C(=O)Cn1c(C)nc2ccccc21	2.24µM	·	–	–
SMILES	GLP1R inv ag	GLP-1R agonist	ClpP mod	GLP1R cytotox
Cc1ccccc1NS(=O)(=O)c1ccc(C(=O)NCC(c2ccco2)N2CCCCC2)cc1 (stereo not drawn)	10µM	–	–	–
COCCN(Cc1ccccc1)C(=O)c1cccc(S(=O)(=O)N2CCN(c3ccc(F)cc3)CC2)c1	?	–	–	–
Cc1nc(-c2ccc(C)c(S(=O)(=O)N3CCC(C(=O)Nc4ccc(Cl)cc4)CC3)c2)no1	10µM	·	–	–
CCN(Cc1cc(=O)oc2cc(C)ccc12)c1ccccc1	10µM	–	–	–
CCCCC(O)(c1ccccc1)C(CN1CCOCC1)c1ccccc1 (stereo not drawn)	10µM	–	–	–
Cc1ccc(S(=O)(=O)CC(=O)c2ccc(C(C)(C)C)cc2)cc1	?	–	28.2µM	–
COc1ccc(CNC(=O)Cn2c(=O)oc3cc(S(=O)(=O)NCc4ccccc4)ccc32)cc1	–	·	–	–
CC(=O)Nc1ccc(S(=O)(=O)Nc2nc3ccccc3nc2Nc2cccc(O)c2)cc1	–	–	·	–
O=C(O)CCC(=O)N1CCN(c2ccccn2)CC1	–	–	25µM	–
O=C(Cn1cc(SCc2ccc(Cl)cc2)c2ccccc21)N1CCCC1	?	·	–	–
Cc1noc2ncnc(N3CCCC(C(=O)Nc4cc(F)ccc4F)C3)c12 (stereo not drawn)	–	·	–	–
FC(F)(F)c1cc(CCN2C(=S)NC[C@@H]2Cc2ccccc2)cc(C(F)(F)F)c1	7.94µM	–	–	?
c1ccc(-c2n[nH]c(-c3ccccn3)n2)nc1	–	–	25µM	–
Clc1ccccc1-c1nn2c(Cn3cnc4ccccc43)nnc2s1	–	–	–	–
COC(=O)c1ccc(NC(=O)C2CC3CCC2C3)cc1 (stereo not drawn)	–	–	·	–
Fc1ccc(NCc2nnc3n2CCCCC3)cc1Cl	–	–	–	–
c1ccc2c(c1)ncn2Cc1nnc2sc(-c3ccc4c(c3)OCO4)nn12	–	–	28.2µM	–
c1ccc(-c2noc(-c3cccc4ccccc34)n2)nc1	?	–	39.8µM	–
Cc1cc(N2CCN(c3ccc([N+](=O)[O-])c4cccnc34)CC2)c2ccccc2n1	–	–	–	–
CCNc1nc(C23CC4CC(CC(C4)C2)C3)cs1	2.8µM	–	·	–
Cc1onc(-c2c(F)cccc2Cl)c1C(=O)Nc1nnc(-c2ccccc2)s1	–	–	31.6µM	–
Oc1ccc(/C=C/c2ccc3cccc(O)c3n2)cc1Br	10µM	–	–	–
Clc1cccc[n+]1CCc1ccccc1	·	·	–	·
Cc1cccc(C(=O)Nc2ccc(NC(=O)Cc3ccc(Cl)cc3)cc2)c1	–	–	31.6µM	–
O=C(Cc1ccc(Br)cc1)N1CCN(c2ccccc2O)CC1	11.2µM	–	–	–
SMILES	GLP1R inv ag	GLP-1R agonist	ClpP mod	GLP1R cytotox
Cc1cc(Cl)ccc1C1=CC(=O)C[C@H](c2ccc(F)cc2)C1	11µM	–	–	–
O=C(COc1ccccc1)Nc1ccc(-c2nnc(-c3ccco3)o2)cc1	–	–	20µM	–
COc1ccc(OC)c(NC(=O)CSCc2cnn(-c3ccccc3)c2-n2cccc2)c1	11µM	–	32µM	–
COc1ccc(-c2cc(C(=O)N3CCN(c4ncccn4)CC3)c3ccccc3n2)cc1OC	–	–	–	?
Cn1nc(C(C)(C)C)c([N+](=O)[O-])c1C(=O)NCCO	–	–	–	–
C[C@H]1C[C@@H]2[C@H]([C@@H](O)C[C@@]3(C)[C@H]2CC[C@]3(O)C(=O)COC(=O)CCC(=O)O)[C@@]2(C)C=CC(=O)C=C12	·	–	·	·
Cn1cnc(S(=O)(=O)N2CCC(C(=O)Nc3ccc(OC(F)(F)F)cc3)CC2)c1	–	·	–	–
CCOC(=O)CSc1nc2cc(OC)c(OC)cc2cc1C#N	·	·	32µM	·
Cc1cc(N2CCC(C)CC2)n2ncc(-c3ccccc3)c2n1	?	–	32µM	–
C=C(C)CCC(C)N1CCC(n2nccc2NC(=O)CCOc2ccccc2)CC1 (stereo not drawn)	5µM	–	–	–
